# PubChem BioAssay (Tox21)
# Records with an inconclusive call do not appear. Values without a mark were called inactive. The source made the active and inactive calls. Calls follow the shape of the dose curve; as a rule, active = well fitted cell-killing curve with a large enough effect in the repeat runs; inconclusive = weak or mixed curves, or effect the other way; inactive = flat fitted curve, though single readings scatter.
# Test: cAMP Responsive Elements (CRE) small molecule antagonists, cell-based qHTS assay: qHTS cell viability counter screen (AID 2060913); also: nearly all actives have a fitted effect of over 40% in size
# Settings: CRE-bla HEK293T viability, CellTiter-Glo luminescence, 5 h; series mostly up to 92.4 µM; viability change, negative = cytotoxic: at the top concentration
# In short: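 CRE-bla HEK293T cells (2,000/well, 18 h) given compound plus NKH477 0.25 uM final for 3 h at 37C; viability counter-screen by CellTiter-Glo luminescence in same wells after 30 min.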
# % is scaled to controls: 0 for no effect and ±100 for the full control effect; potency is read from the fitted curve at half-maximal effect.
SMILES,Potency,"viability change, negative = cytotoxic"
C[C@H]1O[C@@H](O[C@H]2[C@@H](O)C[C@H](O[C@H]3[C@@H](O)C[C@H](O[C@H]4CC[C@@]5(C)[C@H](CC[C@@H]6[C@@H]5C[C@@H](O)[C@]5(C)[C@@H](C7=CC(=O)OC7)CC[C@]65O)C4)O[C@@H]3C)O[C@@H]2C)C[C@H](O)[C@@H]1O,0.0632 µM (active),
CCc1cc(S(=O)(=O)O)c2cc(C(C)C)cccc1-2,,14.1% [at 42.5 µM]
C=CCCCCCC,,-2.18%
CCCC(=O)c1cc(O)c(O)cc1O,,-0.0407%
CNc1c2c(nn1C)CCCC2,,-0.578% [at 42.5 µM]
CC(=O)OCC(=O)[C@@]1(O)[C@H](C)C[C@H]2[C@@H]3CCC4=CC(=O)C=C[C@]4(C)[C@@]3(F)[C@@H](O)C[C@@]21C,,3.13% [at 42.5 µM]
NC1(c2ccc(-c3nc4ccn5c(=O)[nH]nc5c4cc3-c3ccccc3)cc2)CCC1,,-11.2% [at 42.5 µM]
CCCCCCOc1ccccc1C(N)=O,,16.2% [at 42.5 µM]
COC(=O)CCc1ccc(OCC(O)CNC(C)C)cc1 (stereo not given),,2.4% [at 42.5 µM]
CCOCCOCCOCC,,0.871%
COc1ccc(OC)c(OC)c1,,3.63%
CCCN(CCc1cccs1)[C@H]1CCc2c(O)cccc2C1,,-4.7% [at 42.5 µM]
CCCCCCCCCCCCN1CCCC1=O,,0.273%
CCCCCCCC1CCCC1=O (stereo not given),,0.877%
CCC(C)(CCC(C)C)C(=O)O (stereo not given),,6.83%
O=[N+]([O-])c1ccc2c(c1)Cc1ccccc1-2,,2.28%
CCO[Si](CCCN)(OCC)OCC,inactive,
O=S(c1cc(Cl)cc(Cl)c1O)c1cc(Cl)cc(Cl)c1O,,1.02% [at 42.5 µM]
C[C@@H](O)[C@H]1C(=O)N2C(C(=O)O)=C(S[C@@H]3CN[C@H](CNS(N)(=O)=O)C3)[C@H](C)[C@H]12,,1.01% [at 42.5 µM]
NCc1cccc(C2CCN(C(=O)c3ccc(C#Cc4ccccc4F)o3)CC2)c1,68.6 µM (active),

SMILES,Potency,"viability change, negative = cytotoxic"
CCc1ccc(C)cc1,,-1.38%
CCOCCOC(=O)/C=C/c1ccc(OC)cc1,,3% [at 42.5 µM]
C#CCOC(=O)[C@@H](C)Oc1ccc(Oc2ncc(Cl)cc2F)cc1,,3.96%
C=CC(=O)OCC(CO)(COC(=O)C=C)COC(=O)C=C,28.5 µM (active),
CCOC(=O)NCCC[Si](OCC)(OCC)OCC,,-0.154%
COc1c2occc2cc2ccc(=O)oc12,inactive,
CCCCNC(=S)NCCCC,,1.39%
CC1(C)O[C@@H]2C[C@H]3[C@@H]4CCC5=CC(=O)C=C[C@]5(C)[C@@]4(F)[C@@H](O)C[C@]3(C)[C@]2(C(=O)CO)O1,inactive,
Cc1cccc(N(C)C(=S)Oc2ccc3c(c2)C2CCC3C2)c1 (stereo not given),,-10.3% [at 42.5 µM]
CCCCCCC(O)CO (stereo not given),,1.04%
C=CCn1c(=O)n([C@@H]2O[C@H](CO)[C@@H](O)[C@H]2O)c2nc(N)[nH]c(=O)c21,,10.1% [at 42.5 µM]
CCCn1cnc2c1c(=O)n(CCCCC(C)=O)c(=O)n2C,,0.469% [at 42.5 µM]
CC(C)CC(C)(C)C,,-7.12%
Nc1cccc2c(N)cccc12,,17.8%
Cc1cc(F)ccc1-c1cc(N2CC[C@@H](O)[C@H]2CO)ncc1N(C)C(=O)C(C)(C)c1cc(C(F)(F)F)cc(C(F)(F)F)c1,44.6 µM (active),
NC(=O)[C@@H]1CSSCCC(=O)N[C@@H](CCCCN=C(N)N)C(=O)NCC(=O)N[C@@H](CC(=O)O)C(=O)N[C@@H](Cc2c[nH]c3ccccc23)C(=O)N2CCC[C@H]2C(=O)N1,,-4.2% [at 42.5 µM]
NNc1nnc(NN)c2ccccc12,,1.28% [at 42.5 µM]
CC1CC(=O)NN=C1c1ccc(NCC(C)(C)NCC(O)COc2cc(Cl)ccc2C#N)cc1 (stereo not given),,1.48% [at 42.5 µM]
O=C(OCC(COC(=O)c1cccnc1)(COC(=O)c1cccnc1)COC(=O)c1cccnc1)c1cccnc1,,7.93% [at 42.5 µM]
CC1=NS(=O)(=O)c2cc(Cl)ccc2N1,,8.19% [at 42.5 µM]
